# DT40 TDP1 CPT – DT40-hTDP1 cell growth loss with CPT; chicken DT40 Tdp1-/-;hTDP1 cells + 20 nM CPT, ATP luminescence, 48 h; Potency, µM (doses to about 46.2 µM), inactives show top-dose activity change, negative = growth inhibition, usual class: inhibitors; hit rate 12% among 420,000; note: potency is the fitted concentration of half-maximal effect; nearly all actives have a fitted effect of over 55% in size
#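 Chicken DT40 Tdp1-/- cells complemented with human TDP1, 400 cells/well, exposed to compounds plus 20 nM camptothecin for at least 48 h at 37 C; viability read as ATP content by CellTiter-Glo luminescence.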
# CtBP-E1A blk – inhibitors of CtBP/E1A interaction. AlphaScreen GST-E1A/His-CtBP binding, 1536-well; active compounds read low. activity change, % (concentration not given with the values). hit rate 0.49% among 340,000. AID 651724; in the data active = activity change below about -65%; inconclusive = mostly about -30% to -63%
#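 AlphaScreen with 125 nM GST-E1A and 125 nM His-CtBP (5X stocks) in Tris pH 8.0, 300 mM NaCl, BSA, Tween 20, TCEP. Compounds preincubated 2 h at 37 deg C, then glutathione donor/nickel acceptor beads added for 1 h at 37 deg C in dark.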
# IL1B secr inh – inhibitors of inflammasome signaling (IL-1 beta secretion); THP-1 LPS/ATP IL-1B secretion, AlphaLISA, 16 h; active compounds read low; activity change, % at 57.5 µM; hit rate 4.7% among 360,000; in the data active = activity change below about -50%; inconclusive = mostly about -30% to -49%
#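 THP-1 cells pretreated 1 hr with compounds (up to 57.5 uM final), then stimulated with LPS (250 ng/mL final) plus ATP (1.25 mM final); secreted IL-1B measured by AlphaLISA after 16 hr, decreased signal indicating inhibition.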
# DT40 TDP1 no CPT – qHTS for Inhibitors of human tyrosyl-DNA phosphodiesterase 1 (TDP1): qHTS in cells in absence of CPT; DT40 Tdp1-/- hTDP1 cells, no CPT, ATP luminescence, 48 h; Potency, µM (series often up to 46.2 µM), for inactives: at the highest dose activity change, negative = growth inhibition, actives largely listed as inhibitors; hit rate 15% among 420,000; AID 686978, 2013; note: potency is the fitted concentration of half-maximal effect; nearly all actives have a fitted effect of over 55% in size
#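 Readout: luminescence from CellTiter-Glo after 30 min in the dark at RT. Cells: DT40 Tdp1-/- with stable hTDP1, 400/well. Exposure: compounds alone, ≥48 hr, 37 °C.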
# Six1-Eya2 inh – blocks human Six1 binding to Eya2; hit rate 0.56% among 360,000; activity change, % (test concentration not listed); Q15475+O00167; AlphaScreen GST-Six1/His-Eya2 binding, biochemical; active compounds read low; AID 651725; in the data active = activity change below about -65%; inconclusive = mostly about -30% to -63%
# Target sequence (O00167 whole entry, looked up): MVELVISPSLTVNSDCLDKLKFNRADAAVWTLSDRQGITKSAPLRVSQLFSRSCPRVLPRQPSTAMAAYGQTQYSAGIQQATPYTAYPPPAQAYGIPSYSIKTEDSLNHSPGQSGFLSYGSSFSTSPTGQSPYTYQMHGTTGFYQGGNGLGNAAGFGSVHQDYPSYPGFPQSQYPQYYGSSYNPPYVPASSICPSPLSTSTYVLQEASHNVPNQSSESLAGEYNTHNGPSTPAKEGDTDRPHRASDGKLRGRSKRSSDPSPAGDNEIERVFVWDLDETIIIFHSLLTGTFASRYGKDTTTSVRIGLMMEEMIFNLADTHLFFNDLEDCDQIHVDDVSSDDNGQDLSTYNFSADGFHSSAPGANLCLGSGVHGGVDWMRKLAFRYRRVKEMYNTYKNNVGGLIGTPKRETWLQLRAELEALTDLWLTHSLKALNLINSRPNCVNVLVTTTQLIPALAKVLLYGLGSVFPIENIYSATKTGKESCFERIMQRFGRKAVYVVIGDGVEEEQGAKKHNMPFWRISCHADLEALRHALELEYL
# Target sequence (Q15475 whole entry, looked up): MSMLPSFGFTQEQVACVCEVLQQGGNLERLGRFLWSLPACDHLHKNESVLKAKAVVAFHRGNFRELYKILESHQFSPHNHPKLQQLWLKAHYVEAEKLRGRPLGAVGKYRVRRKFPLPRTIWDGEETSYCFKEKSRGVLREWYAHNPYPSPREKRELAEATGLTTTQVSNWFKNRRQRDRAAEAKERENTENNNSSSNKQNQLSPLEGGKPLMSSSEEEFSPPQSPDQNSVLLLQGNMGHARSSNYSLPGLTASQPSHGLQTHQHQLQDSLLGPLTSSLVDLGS
#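 Homogeneous AlphaScreen proximity assay pairing GST-Six1 with His-tagged Eya2 (added as 5X mix: 250 nM and 500 nM) in 50 mM Tris pH 8.0, 300 mM NaCl, 1 mM TCEP. Glutathione donor and nickel acceptor beads; 1 h, 37 °C, dark.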
# TDP1 block – inhibitors of human tyrosyl-DNA phosphodiesterase TDP1. hit rate 0.28% among 350,000. Potency, µM (top dose mostly 130 µM), inactives show at the highest dose activity change, negative = inhibition, most hits filed as inhibitors. Q9NUW8. recombinant TDP1, AlphaScreen DNA substrate cleavage; note: potency is the fitted concentration of half-maximal effect; nearly all actives have a fitted effect of over 40% in size
#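 Enzyme-compound mixtures sat 15 min at room temperature, followed by a 5 min reaction with 15 nM final substrate and 10 min with AlphaScreen beads. Recombinant human Tdp1 was used at 1 nM final.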
# Starred values were filed as active, the others as inactive; ? = inconclusive; . = no result given; [ ] = remark or other dose. Hits are enriched below; roughly 18% of the tested compounds scored in any of these assays. Unless noted, calls come from the whole dose curve; as a rule, active = well fitted curve in the direction sought with a large enough effect; inconclusive = small, poorly fitted or top-dose-only effect, or another doubt; inactive = no such curve, though single readings can be large; an effect the other way counts as inactive or inconclusive. % is set by controls: 0 for no effect and ±100 for the full control effect.
SMILES,DT40 TDP1 CPT,CtBP-E1A blk,IL1B secr inh,DT40 TDP1 no CPT,Six1-Eya2 inh,TDP1 block
Cn1c(N)c(C(=O)COC(=O)CNS(=O)(=O)c2ccc(Cl)c(Cl)c2)c(=O)n(C)c1=O,-26%,-18,30,-25%,-12,6%
COc1cc(C(=O)Oc2ccc(Br)cc2C(=S)N2CCOCC2)cc(OC)c1OC,?,-71*,8,?,-83*,2%[0.0935 µM]
Cc1cc(NC(=O)CN2C(=O)NC(C)(c3ccccc3Cl)C2=O)no1 (stereo not drawn),-7%,1,27,-15%,-3,0%
CCOc1ccccc1NC(=O)c1nc[nH]c1C(=O)Nc1ccccc1OCC,16µM*,8,25,?,-2,2%
CCN(CC(=O)NCc1ccc(Cl)cc1)C(=O)c1ccc(C#N)cc1,21µM*,3,1,?,3,.
CC(C)CCN1CCN(Cc2ccc(Oc3ncccn3)cc2)CC1CCO (stereo not drawn),-2%,3,-10,-21%,-7,6%
COc1cc(/C=N/NC(=O)c2cccc([N+](=O)[O-])c2)cc(OC)c1O,-23%,.,-4,?,-2,0%
CCn1c2ccccc2c2cc(NC(=O)COc3ccccc3OC)ccc21,5.2µM*,11,27,3.7µM*,2,-3%
CN1CCN(S(=O)(=O)c2cccc(C(=O)Nc3cc(C(F)(F)F)ccc3N3CCCCC3)c2)CC1,?,-16,-52*,18µM*,1,0%
CC(C)C[C@H]1CN=C(Nc2ccccc2)N1CC1CCC1,?,4,-11,?,4,.
CCCCN1C(=O)C(O)(CC(=O)c2ccc(C)cc2C)c2cc(Br)ccc21 (stereo not drawn),16µM*,.,.,16µM*,.,.
Cc1ccc(S(=O)(=O)N(C)C)cc1NC(=S)NC(C)CCCC(C)C (stereo not drawn),26µM*,13,-73*,?,3,2%
O=C(c1ccc(Cl)cc1)C1CCN(C(=S)Nc2ccccc2)CC1,-17%,.,-11,16µM*,5,.
CC(=O)C1=C(C)NC(SCC(=O)c2cc(Cl)ccc2Cl)=C(C#N)C1c1ccco1 (stereo not drawn),?,-1,?,?,-14,-2%
COCc1cc(C)nc2sc(C(=O)Nc3ccc(C(C)=O)cc3)c(N)c12,-17%,.,.,?,.,0%
O=C(NN1CCOCC1)c1ccc(Cl)cc1,9%,4,0,-16%,-2,-3%
CC1=C(C(=O)Nc2ccccc2C)C(c2cccs2)n2nc(SCc3ccccc3)nc2N1 (stereo not drawn),21µM*,.,.,21µM*,.,6%
Cc1ccc2c(c1)N(CC(=O)Nc1ccccc1C(F)(F)F)C(=O)c1cccnc1O2,?,.,.,?,.,5%
C=CCOc1c(Cl)cc(CNc2ccc(C)c(Cl)c2)cc1OC,.,.,.,.,.,-1%
CCCN1C(=O)c2ccccc2NC1c1cc(OC)c(OC)c(OC)c1 (stereo not drawn),-13%,3,15,-28%,10,3%
Nc1c2c(nc3sc4c(c13)CCCC4)CCCCCC2,?,.,32,13µM*,-5,-1%
c1ccc(C[C@H]2CN=C(Nc3ccccc3)N2CC2CCCCC2)cc1,16µM*,0,?,?,6,-1%

# Compound activity deposited in PubChem BioAssay by National Center for Advancing Translational Sciences (NCATS).
